Screens as filed in PubChem.
Compounds with a hit are over-represented: about 19% of the library has one in this group of screens.
TDP1 cell noCPT – qHTS for Inhibitors of human tyrosyl-DNA phosphodiesterase 1 (TDP1): qHTS in cells in absence of CPT; DT40 Tdp1-/- hTDP1 cells, no CPT, ATP luminescence, 48 h; Potency, µM (titrated, usually from 46.2 µM), without a hit: at the top dose activity change, negative = growth inhibition, most hits filed as inhibitors; 15% of 420,000 active; AID 686978, 2013; note: nearly all actives have a fitted effect of over 55% in size
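DT40 Tdp1-/-;hTDP1 cells, no CPT (DMSO vehicle only), 400 cells/well; compounds pin-transferred; ≥48 hr, 37 °C; CellTiter-Glo 30 min RT dark, luminescence read.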
VP16 counter – Gal4-VP16 reporter inhibition counter-screen. Potency, µM (top dose mostly 53.6 µM), inactives show top-dose activity, negative = inhibition, hits mostly inhibitors. Drosophila S2 Gal4-VP16 UAS-luciferase, luminescence, 20 h. 3.5% of 310,000 active;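 note: Gal4-VP16 expression switched on by copper sulfate through the metallothionein promoter; nearly all actives have a fitted effect of over 50% in size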
TDP1 cell CPT – growth inhibition of DT40 Tdp1-/-;hTDP1 cells with camptothecin (screen for TDP1 inhibitors). AID 686979. Potency, µM (highest dose often 46.2 µM), for the others: at the top dose activity change, negative = growth inhibition, most hits filed as inhibitors. 12% of 420,000 active. chicken DT40 Tdp1-/-;hTDP1 cells + 20 nM CPT, ATP luminescence, 48 h; note: nearly all actives have a fitted effect of over 55% in size
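Chicken DT40 Tdp1-/- cells complemented with human TDP1, 400 cells/well, exposed to compounds plus 20 nM camptothecin for at least 48 h at 37 C; viability read as ATP content by CellTiter-Glo luminescence.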
TDP1 inh – blocks human tyrosyl-DNA phosphodiesterase 1. Potency, µM (doses to about 130 µM), without a hit: at the highest dose activity change, negative = inhibition, most hits filed as inhibitors. Q9NUW8. AID 485290. 0.28% of 350,000 active. recombinant TDP1, AlphaScreen DNA substrate cleavage; note: nearly all actives have a fitted effect of over 40% in size
Target sequence (Q9NUW8 whole entry, looked up): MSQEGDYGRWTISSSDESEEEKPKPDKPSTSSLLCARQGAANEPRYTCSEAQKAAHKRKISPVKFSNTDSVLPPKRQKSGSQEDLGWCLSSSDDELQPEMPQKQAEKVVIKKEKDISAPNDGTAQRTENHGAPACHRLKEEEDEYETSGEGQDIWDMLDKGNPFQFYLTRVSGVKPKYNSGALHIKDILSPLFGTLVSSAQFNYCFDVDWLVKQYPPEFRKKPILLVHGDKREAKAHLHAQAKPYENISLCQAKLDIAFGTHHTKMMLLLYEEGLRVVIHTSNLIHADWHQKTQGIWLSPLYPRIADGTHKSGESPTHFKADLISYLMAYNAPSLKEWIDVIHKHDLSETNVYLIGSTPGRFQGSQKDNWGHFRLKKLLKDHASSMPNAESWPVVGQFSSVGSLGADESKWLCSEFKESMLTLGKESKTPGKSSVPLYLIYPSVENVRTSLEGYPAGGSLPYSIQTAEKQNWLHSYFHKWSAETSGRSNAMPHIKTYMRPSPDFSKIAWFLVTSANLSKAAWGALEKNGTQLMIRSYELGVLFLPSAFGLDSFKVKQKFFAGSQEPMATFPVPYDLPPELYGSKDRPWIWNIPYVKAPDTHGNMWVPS
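Recombinant E. coli-expressed Tdp1 (1 nM) preincubated with compound 15 min at RT, then 5'-biotin/3'-phosphotyrosine-FITC DNA substrate (15 nM) added for 5 min. AlphaScreen beads (10 ug/ml) added, 10 min RT; tyrosine-FITC cleavage read as signal loss.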
RORgamma inh – blocks mouse ROR gamma transcriptional activity; P51450; Drosophila S2 Gal4-RORgamma UAS-luciferase reporter, 20 h; Potency, µM (highest dose often 53.6 µM), for inactives: top-dose activity change, negative = inhibition, hits mostly inhibitors; 5.4% of 310,000 active; note: nearly all actives have a fitted effect of over 60% in size
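Using a luciferase readout, inhibitors were identified by reduced reporter activity in Drosophila cells coexpressing a copper-inducible Gal4–ROR gamma fusion and UAS-driven Photinus luciferase, incubated 20 hr after 700 uM copper sulfate.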
Numbers without * were called inactive; u = inconclusive; x = no result shown; [ ] = remark or other dose. Calls come from the whole dose curve; as a rule, active = well fitted curve in the direction sought with a large enough effect; inconclusive = small, poorly fitted or top-dose-only effect, or another doubt; inactive = no such curve, though single readings can be large; an effect the other way counts as inactive or inconclusive. % is set by controls: 0 for no effect and ±100 for the full control effect; potency is the fitted concentration of half-maximal effect.

SMILES | TDP1 cell noCPT | VP16 counter | TDP1 cell CPT | TDP1 inh | RORgamma inh
CCOC(=O)c1ccc(NC(=S)Nc2cccc(N)n2)cc1 | u | -1.8% | u | 5.9% | 4.7%
CC(C)(C)c1ccc(CC(=O)N2CCC2(C)C(=O)NCc2cccs2)cc1 (stereo not given) | 10.3µM* | x | 11.6µM* | x | x
O=C(c1ccc(-c2nnc(-c3ccccc3)o2)cc1)N1CCCCCC1 | 17.8µM* | -1.6% | 10µM* | 7.3% | -1.1%
O=C1CCCC(NCCCCCCNC2=C([N+](=O)[O-])C(=O)CCC2)=C1[N+](=O)[O-] | -8.1% | -2.2% | 3.9% | -7.1% | -12.2%
CC1(C)CC(N=c2cc(-c3ccccc3)oc3ccc(Cl)cc23)CC(C)(C)N1 | 5.8µM* | u | 5.17µM* | 2.5% | u
Cc1oc2c(cc(NS(=O)(=O)c3ccc(F)cc3)c3ccccc32)c1C(=O)O | -12.3% | -1.3% | -18.8% | 3.9%[0.0935 µM] | 20.0%
CCCNC(=O)c1cccc(S(=O)(=O)N2CC3(C)CC2CC(C)(C)C3)c1 (stereo not given) | u | x | u | -2.4% | x
COc1ccc(-c2csc3nc(-c4ccc(F)cc4)oc(=O)c23)cc1 | -23.4% | x | 4.4% | -0.4%[12.3 µM] | x
CCCn1c(O)c(N=NC(=O)c2ccco2)c2ccccc21 | 11.6µM* | u | 13µM* | 2.7% | u
COCCNC(=O)c1cn(C2CCN(C3CCCC3)CC2)nn1 | 5.6% | x | 0.4%[9.04 µM] | x | x
Nc1nnc(Cc2ccc(F)cc2)s1 | -4.1% | 0.3% | -9.3% | -0.6% | 21.1%
C=CC(=O)N1C/C(=C/c2ccccc2)C(=O)/C(=C\c2ccccc2)C1 | 0.731µM* | x | 0.731µM* | x | x
Cc1ccc(-c2csc(=Nc3ccccc3)n2CCCO)cc1 | 10.3µM* | x | 16.4µM* | 16.1% | x
CNC(=S)N(Cc1ccco1)Cc1cc2cc(OC)c(OC)cc2[nH]c1=O | 0.2% | -12.2% | 3.3% | 3.0% | 2.8%
CCOC(=O)c1c(C)[n+](-c2ccc(C)cc2)c(CC)c2cc(OC)c(OC)cc12 | 2.59µM* | -6.6% | 2.06µM* | x | u
O=C(CN1CCN(S(=O)(=O)c2ccc3ccccc3c2)CC1)Nc1ccc2c(c1)CCC2 | u | 5.5% | 23.1µM* | 5.5% | u
COc1ccc(CCNC(=O)c2ccc(CS(=O)(=O)Cc3cccc(C)c3)o2)cc1OC | 11.6µM* | -0.9% | 20.6µM* | 2.9% | 1.6%
COc1ccc(C2=C(C)C(=O)N(Cc3ccc(C(=O)Nc4ccc(F)cc4C)cc3)S2(=O)=O)cc1 | 3.66µM* | x | 3.26µM* | 4.5% | x
Cc1ccc(OCc2cc(C(=O)N(C)Cc3nccn3C)no2)cc1C | -21.5% | 10.8% | -20.2% | 4.8% | 34.1%
Cc1cc(C)nc(N(C#N)CN2C(=O)c3ccccc3S2(=O)=O)n1 | 14.6µM* | u | u | -2.1% | 12.6µM*
CC(C)CSc1nc2c(c(=O)[nH]c(=O)n2C)n1CCc1ccccc1 | u | 3.3% | -0.8% | 1.0% | 11.4%
O=C(Nc1ccncc1)C1CCCN(S(=O)(=O)c2cccc3cccnc23)C1 (stereo not given) | 1.64µM* | -21.2% | 1.84µM* | -5.4% | -22.8%
CCOc1ccc(C2C=C(c3ccc(C)cc3)Nc3nnnn32)cc1 (stereo not given) | 11.6µM* | -1.2% | 9.2µM* | 6.2% | 13.7%
O=C(/C=C/c1ccc(Br)o1)OCc1ccccc1 | -2.0% | 16.6% | -7.5% | -9.1% | 23.2%
CCc1ccc(S(=O)(=O)c2cn(Cc3ccccc3F)c3cc(OC)c(OC)cc3c2=O)cc1 | u | x | 14.6µM* | 3.8% | x
SMILES | TDP1 cell noCPT | VP16 counter | TDP1 cell CPT | TDP1 inh | RORgamma inh
COc1ccc(/C=C/C(=O)c2ccc(OC)cc2OC)cc1 | u | -6.4% | u | 9.6% | 12.7%
COc1ccc(CN2CCCN(CC(=O)Nc3ccc(Br)cc3F)S2(=O)=O)cc1 | u | x | u | -1.2% | x
CN(CC(=O)Nc1cccc(C(F)(F)F)c1)S(=O)(=O)c1ccc2[nH]c3c(c2c1)CCCC3 | u | x | u | 3.7% | x
COc1ccc(C(=O)NC(=S)N2CCC(C)CC2)cc1Br | u | 0.891µM* | u | 7.0% | 0.631µM*
COc1cccc(/C=N/Nc2ccnc(=O)[nH]2)c1O | 0.0651µM* | 8.91µM* | 0.0231µM* | x | 3.98µM*
CCn1c(N2CCN(C(=O)C34CC5CC(CC(C5)C3)C4)CC2)nc2ccccc21 | 25.9µM* | 2.4%[0.365 µM] | 29.1µM* | -2.6% | 13.0%
